How the values were obtained:
Settings in all cases: concentration: 1 μM, replicates: in singlicate; n = 1
EIF2AK1 = test system: EIF2AK1
EPHA1 = test system: EPHA1
EPHA2 = test system: EPHA2
EPHA3 = test system: EPHA3
EPHA4 = test system: EPHA4
EPHA5 = test system: EPHA5
EPHA6 = test system: EPHA6
EPHA7 = test system: EPHA7
EPHA8 = test system: EPHA8
EPHB1 = test system: EPHB1
EPHB2 = test system: EPHB2
EPHB3 = test system: EPHB3
EPHB4 = test system: EPHB4
EPHB6 = test system: EPHB6
ERBB2 = test system: ERBB2
ERBB3 = test system: ERBB3
ERBB4 = test system: ERBB4
ERK1 = test system: T1, ERK1
T1 construct: gene MAPK3

ERK2 = test system: T2, ERK2
T2 construct: gene MAPK1

ERK3 = test system: T3, ERK3
T3 construct: gene MAPK6
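Further: KINOMEscan kinase panel screen.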

Row | SMILES | %Inh (EIF2AK1) [%] | %Inh (EPHA1) [%] | %Inh (EPHA2) [%] | %Inh (EPHA3) [%] | %Inh (EPHA4) [%] | %Inh (EPHA5) [%] | %Inh (EPHA6) [%] | %Inh (EPHA7) [%] | %Inh (EPHA8) [%] | %Inh (EPHB1) [%] | %Inh (EPHB2) [%] | %Inh (EPHB3) [%] | %Inh (EPHB4) [%] | %Inh (EPHB6) [%] | %Inh (ERBB2) [%] | %Inh (ERBB3) [%] | %Inh (ERBB4) [%] | %Inh (ERK1) [%] | %Inh (ERK2) [%] | %Inh (ERK3) [%]
1 | COc1ccc(Nc2nccc(N3CCC(NC(=O)Nc4ccc5c(c4)OCO5)C3)n2)cc1 (stereo not shown) [GSK1379745] | 0 | 8 | 0 | 0 | 11 | 0 | 19 | 7 | 20 | 4 | 0 | 24 | 29 | 47 | 28 | 28 | 0 | 3 | 12 | 14
2 | CNc1nccc(-c2c(-c3ccc(F)cc3)ncn2CCCN2CCOCC2)n1 [SB-222516] | 12 | 14 | 0 | 0 | 0 | 0 | 0 | 21 | 25 | 17 | 0 | 0 | 8 | 0 | 0 | 30 | 8 | 7 | 1 | 0
3 | FC(F)(F)c1ccc(-c2cc(-c3c[nH]nc3-c3ccccn3)ccn2)cc1 [GW599550] | 100 | 2 | 0 | 13 | 0 | 0 | 0 | 5 | 9 | 30 | 0 | 0 | 8 | 37 | 38 | 16 | 0 | 15 | 0 | 0
4 | CSc1ccc(NC2=C(c3ccccc3Cl)C(=O)NC2=O)cc1 [SB-342411] | 0 | 2 | 27 | 16 | 7 | 0 | 0 | 6 | 14 | 9 | 15 | 0 | 3 | 18 | 0 | 0 | 0 | 5 | 0 | 0
5 | Fc1cccc(COc2ccc(Nc3ncnc4sc(-c5ccc[nH]5)cc34)cc2Cl)c1 [GW707818] | 0 | 0 | 0 | 18 | 0 | 0 | 0 | 0 | 4 | 1 | 15 | 0 | 0 | 16 | 100 | 0 | 88 | 0 | 0 | 3
6 | COc1ccc(-c2oc3ncnc(N)c3c2-c2ccc(OC)cc2)cc1 [SB-589132] | 3 | 70 | 19 | 0 | 32 | 0 | 50 | 0 | 9 | 0 | 0 | 24 | 5 | 36 | 41 | 46 | 33 | 0 | 0 | 6
7 | CSc1nn2c(=O)cc(N3CCOCC3)nc2n1Cc1cccc(Cl)c1Cl [GSK2347225] | 2 | 1 | 11 | 15 | 8 | 1 | 3 | 12 | 15 | 29 | 0 | 6 | 11 | 52 | 0 | 0 | 0 | 0 | 17 | 15
8 | FC(F)(F)c1ccc(-c2nn3ncccc3c2-c2ccnc(Nc3cccc(C(F)(F)F)c3)n2)cc1 [GW828205] | 0 | 34 | 19 | 0 | 81 | 0 | 78 | 0 | 0 | 2 | 1 | 68 | 55 | 0 | 13 | 27 | 35 | 0 | 3 | 0
